This is an account of results in PubChem BioAssay.

Activity calls are given as the source filed them. Unless noted, no rule for the calls is given here.

A short description of experiment [1]: anti-His antibody binders, primary screen, artefact control for SMM control protein annotation, biochemical, small-molecule microarray, 635 nm fluorescence (AID 1128).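 Also: score merges feature fluorescence with signal-to-noise for each printed compound spot.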 Particulars: anti-His Alexa647 antibody binding, higher = more signal.
The test system of experiment [2] is Human papillomavirus type 1a E7 protein (residues 1-88). Description: HPV1a E7 small-molecule binders, primary screen, biochemical, small-molecule microarray, residues 1-88, 635 nm (AID 1129). Conditions: small-molecule microarray binding, fluorescence 635 nm; higher = more signal.
Experiment [3] addresses Focal adhesion kinase 1 (Homo sapiens) (UniProt Q05397). Description: small-molecule microarray binders of FAK, primary screen, biochemical, 635/667 nm fluorescence, BSA, DTT (AID 1130).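 Also: composite of spot emission at 667 nm and signal to noise over triplicate slides.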 Conditions: PTK2 binding, 635 nm fluorescence, higher = more signal.
Experiment [4] relates to Fibrinogen (Alexa647-labelled). Description: fibrinogen binders on compound microarrays, profiling panel, artefact control for SMM control-protein annotation, biochemical, small-molecule microarray, 635/667 nm fluorescence (AID 1131).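 Also: z-score merges 667 nm fluorescence with per-spot signal-to-noise over triplicate slides.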 Conditions: fibrinogen-A647 binding fluorescence, higher = more signal.
The target of experiment [5] is Follistatin (Homo sapiens) (UniProt P19883). Nature of the experiment: follistatin binders on small-molecule microarrays, primary screen, biochemical, small-molecule microarray, 635/667 nm fluorescence (AID 1132). Conditions: FST binding, 635 nm fluorescence, higher = more signal.
Sequence of Follistatin (Homo sapiens) (P19883 whole entry, looked up): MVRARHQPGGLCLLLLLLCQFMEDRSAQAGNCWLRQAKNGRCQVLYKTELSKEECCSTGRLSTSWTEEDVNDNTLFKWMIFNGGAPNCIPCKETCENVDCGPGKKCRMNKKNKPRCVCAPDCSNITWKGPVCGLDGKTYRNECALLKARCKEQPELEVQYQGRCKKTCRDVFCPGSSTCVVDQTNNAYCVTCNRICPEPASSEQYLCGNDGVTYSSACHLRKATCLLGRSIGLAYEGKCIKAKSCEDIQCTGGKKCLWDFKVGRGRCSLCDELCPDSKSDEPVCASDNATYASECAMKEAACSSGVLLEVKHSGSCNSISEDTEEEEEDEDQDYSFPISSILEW
The target in experiment [6] is Fibroblast growth factor 2 (Homo sapiens) (UniProt P09038). Description: FGF2 binders on small-molecule microarrays, primary screen, biochemical, small-molecule microarray, 635/667 nm fluorescence (AID 1133). Particulars: small-molecule microarray binding, FGF2, fluorescence 635/667; higher = more signal.
Sequence of Fibroblast growth factor 2 (Homo sapiens) (P09038 whole entry, looked up): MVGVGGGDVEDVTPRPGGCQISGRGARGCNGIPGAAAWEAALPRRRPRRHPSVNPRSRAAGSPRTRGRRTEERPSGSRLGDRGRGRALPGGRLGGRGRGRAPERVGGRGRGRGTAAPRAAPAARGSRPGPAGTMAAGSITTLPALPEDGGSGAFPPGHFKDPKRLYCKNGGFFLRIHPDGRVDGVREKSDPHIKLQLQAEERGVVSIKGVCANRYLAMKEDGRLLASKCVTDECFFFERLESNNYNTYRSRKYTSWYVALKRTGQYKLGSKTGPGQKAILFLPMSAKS
A short description of experiment [7]: mitochondrial membrane potential change in A549 cells, profiling panel, cell-based, JC-1 fluorescence, basal, 24 h, 100 nL (AID 1138).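 Also: A549 lung adenocarcinoma cells under basal conditions with no added stimulus; test concentration not given here.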 Particulars: higher = more signal.
Experiment [8] relates to Lefty1. Nature of the experiment: Lefty1 binders on small-molecule microarrays, primary screen, biochemical, small-molecule microarray, 635/667 nm fluorescence (AID 1139). Particulars: small-molecule microarray binding, fluorescence 635/667; higher = more signal.
Experiment [9] has as its system wheat germ agglutinin (Triticum aestivum), Alexa647-labelled. Nature of the experiment: wheat germ agglutinin binders on compound microarrays, profiling panel, artefact control for SMM control-protein annotation, biochemical, small-molecule microarray, 635/667 nm fluorescence (AID 1140).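 Also: score merges 667 nm feature emission with signal to noise over triplicate slides.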 Particulars: WGA-A647 binding, 635 nm fluorescence, higher = more signal.
Experiment [10] concerns the target Luciferin 4-monooxygenase (Photinus pyralis) (UniProt P08659). Description: firefly luciferase enzyme inhibitors, primary screen, biochemical, luminescence, purified enzyme, 2006 set (AID 1141).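 Also: cell-free assay with purified firefly luciferase at 100 ng per well in PBS; test concentration not given here.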 Particulars: SteadyGlo luminescence, 30 min, higher = more signal, called active from +8 up or from −8 down.
Experiment [11] relates to Wnt5a (protein binding on small-molecule microarray). Nature of the experiment: Wnt5a binders on small-molecule microarray, primary screen, biophysical, 635/667 nm fluorescence (AID 1142).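 Also: fluorescence read at 667 nm with signal to noise per printed feature.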 Particulars: 635 nm fluorescence, higher = more signal.
Experiment [12] can be described thus: cell viability in Huh7 cells, primary screen, cytotoxicity control for HCV replication inhibitor project, CellTiter-Glo luminescence, basal, 48 h (AID 1143).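 Also: Huh7 hepatoma cells carrying a hepatitis C replication reporter with no stimulus; test concentration not given here.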 Particulars: Huh7 HCV replicon, higher = more signal, called active from +8 up or from −8 down. For orientation: ATP-based viability assays read luminescence as a measure of living cells.
Experiment [13] is described as follows: P. aeruginosa biofilm formation inhibitors, primary screen, PAO1 strain, BacTiter-Glo luminescence, LB-PBS (AID 1144). Conditions: 12 h, higher = more signal.
Experiment [14] in a line: CREB reporter modulators without forskolin, primary screen, cell-based, PC12, CRE-LacZ reporter, unstimulated (AID 1145). Conditions: no forskolin, luminescence, 4.5 h, higher = more signal, called active from +8 up or from −8 down.
Experiment [15] in a line: CREB reporter modulators under forskolin, primary screen, cell-based, PC12, CRE-LacZ reporter, forskolin-stimulated (AID 1146).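 Also: PC12 cells with 6xCRE LacZ reporter stimulated by forskolin 10 µM; beta-galactosidase reporter signal reflecting CREB driven transcription.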 Conditions: luminescence, 4.5 h, higher = more signal, called active from +8 up or from −8 down.
Experiment [16] has as its target Streptavidin (Streptomyces avidinii) (UniProt P22629). Description: streptavidin binders on small-molecule microarray, primary screen, artefact control for SMM compound annotation, biophysical, 635/667 nm fluorescence (AID 1147).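 Also: signal reflects streptavidin binding to arrayed compounds as a control protein.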 Particulars: streptavidin binding, higher = more signal.
The nature of experiment [17]: small-molecule binders of probe aInhba, primary screen, biochemical, small-molecule microarray, 635/667 nm fluorescence (AID 1148).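 Also: score merges 667nm spot fluorescence with signal-to-noise for antibody binding to printed compounds.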 Particulars: higher = more signal.
Experiment [18] addresses Torsin-1A (Homo sapiens) (UniProt O14656). Nature of the experiment: torsin A binders from cell lysate, primary screen, small-molecule microarray, wild-type, 635/667 nm (AID 1149). Conditions: COS7 hTOR1A-WT lysate, 635 nm fluorescence, higher = more signal.
Experiment [19] has the same target. Description: small-molecule binders of mutant TOR1A in lysate, primary screen, cell lysate, small-molecule microarray, COS7 lysate, 635/667 nm fluorescence (AID 1150).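 Also: score pools 667 nm emission and signal to noise measuring lysate protein binding.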 Conditions: COS7 hTOR1A mutant lysate, 635 nm fluorescence, higher = more signal.
In experiment [20] the test system is Sonic hedgehog protein (Shh). Description: small-molecule binders of Shh protein, primary screen, biochemical, small-molecule microarray, 635/667 nm fluorescence (AID 1151).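 Also: Shh protein binding to compounds spotted on small-molecule microarray slides; score combines spot fluorescence intensity with signal-to-noise across triplicate slides.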 Particulars: small-molecule microarray binding, 635 nm fluorescence; higher = more signal.

Sequence of Luciferin 4-monooxygenase (Photinus pyralis) (P08659 whole entry, looked up): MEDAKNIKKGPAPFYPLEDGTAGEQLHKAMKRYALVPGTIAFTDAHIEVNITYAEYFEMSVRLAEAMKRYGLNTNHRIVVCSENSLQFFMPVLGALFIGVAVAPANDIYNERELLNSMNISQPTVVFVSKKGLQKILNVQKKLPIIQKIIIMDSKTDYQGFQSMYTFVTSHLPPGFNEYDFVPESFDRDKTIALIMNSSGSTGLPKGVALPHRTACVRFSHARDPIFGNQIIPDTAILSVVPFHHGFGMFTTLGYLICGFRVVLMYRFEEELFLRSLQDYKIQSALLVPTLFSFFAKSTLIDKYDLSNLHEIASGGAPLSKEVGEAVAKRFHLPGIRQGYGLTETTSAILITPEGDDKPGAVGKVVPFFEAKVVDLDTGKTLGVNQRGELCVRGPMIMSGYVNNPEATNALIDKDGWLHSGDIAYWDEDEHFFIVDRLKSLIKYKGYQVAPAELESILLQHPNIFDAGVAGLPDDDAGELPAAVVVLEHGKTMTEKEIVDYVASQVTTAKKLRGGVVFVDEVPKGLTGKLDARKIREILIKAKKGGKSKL
Sequence of Streptavidin (Streptomyces avidinii) (P22629 whole entry, looked up): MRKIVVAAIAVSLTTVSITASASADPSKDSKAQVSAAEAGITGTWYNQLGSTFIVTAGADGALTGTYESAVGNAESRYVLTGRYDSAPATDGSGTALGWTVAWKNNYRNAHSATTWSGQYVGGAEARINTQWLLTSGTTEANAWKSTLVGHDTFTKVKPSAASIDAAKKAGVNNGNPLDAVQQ
Sequence of Torsin-1A (Homo sapiens) (O14656 whole entry, looked up): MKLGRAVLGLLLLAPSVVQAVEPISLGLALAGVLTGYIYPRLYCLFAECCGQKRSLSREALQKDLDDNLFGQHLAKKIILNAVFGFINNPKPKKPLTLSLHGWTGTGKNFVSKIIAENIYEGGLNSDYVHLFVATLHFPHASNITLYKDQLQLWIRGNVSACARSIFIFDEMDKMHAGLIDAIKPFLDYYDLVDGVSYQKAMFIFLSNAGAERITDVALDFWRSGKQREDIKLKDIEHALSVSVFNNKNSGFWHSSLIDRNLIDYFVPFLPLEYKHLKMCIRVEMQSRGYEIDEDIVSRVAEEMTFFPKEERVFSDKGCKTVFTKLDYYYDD
Sequence of Focal adhesion kinase 1 (Homo sapiens) (Q05397 whole entry, looked up): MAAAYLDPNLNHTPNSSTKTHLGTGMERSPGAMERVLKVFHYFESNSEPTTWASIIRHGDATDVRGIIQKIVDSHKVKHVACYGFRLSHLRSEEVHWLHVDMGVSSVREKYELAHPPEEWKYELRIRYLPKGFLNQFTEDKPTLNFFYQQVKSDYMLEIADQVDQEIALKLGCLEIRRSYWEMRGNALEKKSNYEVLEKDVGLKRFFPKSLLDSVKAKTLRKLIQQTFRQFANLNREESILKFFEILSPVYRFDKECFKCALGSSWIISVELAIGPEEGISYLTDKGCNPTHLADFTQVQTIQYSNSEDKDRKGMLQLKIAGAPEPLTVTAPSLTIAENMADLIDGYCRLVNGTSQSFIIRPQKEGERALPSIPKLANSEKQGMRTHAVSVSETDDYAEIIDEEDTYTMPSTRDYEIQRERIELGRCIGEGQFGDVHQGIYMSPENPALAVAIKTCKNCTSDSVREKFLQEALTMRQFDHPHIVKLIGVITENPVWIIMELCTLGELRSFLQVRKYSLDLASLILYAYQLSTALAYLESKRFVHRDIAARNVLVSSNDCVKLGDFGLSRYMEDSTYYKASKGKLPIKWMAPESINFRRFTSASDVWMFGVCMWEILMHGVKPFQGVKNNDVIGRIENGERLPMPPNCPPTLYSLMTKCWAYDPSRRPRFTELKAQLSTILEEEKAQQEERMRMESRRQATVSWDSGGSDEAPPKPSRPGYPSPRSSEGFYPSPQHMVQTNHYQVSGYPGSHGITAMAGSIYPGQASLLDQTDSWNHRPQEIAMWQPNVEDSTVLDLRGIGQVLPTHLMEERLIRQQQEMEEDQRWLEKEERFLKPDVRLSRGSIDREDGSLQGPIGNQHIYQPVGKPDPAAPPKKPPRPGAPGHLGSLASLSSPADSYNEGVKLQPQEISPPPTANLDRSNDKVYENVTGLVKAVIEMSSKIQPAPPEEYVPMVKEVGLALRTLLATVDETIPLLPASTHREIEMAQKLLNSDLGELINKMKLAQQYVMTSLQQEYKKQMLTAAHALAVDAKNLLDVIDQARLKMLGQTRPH

On to `C=CCNC(=O)[C@@H]1[C@H]2C(=O)O[C@H](c3ccccc3)[C@H](c3ccccc3)N2[C@H](c2ccc(O)cc2)[C@@]12C(=O)Nc1ccc(C#CC3(O)CCCCCC3)cc12`, for which the composite z-score in [1] is 0.906; in experiment [2], 0.596; in experiment [3] it was 1.31; in experiment [4], -1.37; in experiment [5], 0.726; in experiment [6], 0.749. The composite z-score is 0.304 in [8]; -0.321 in experiment [9]; 0.179 in [11]; -0.932 in experiment [16]; -0.128 in [17]; 0.16 in experiment [18]. The composite z-score in [19] is 0.781; in [20], 1.11. For the same compound, the z-score is -0.9 in [7]; 0.27 (inactive) in experiment [10]; -0.794 (inactive) in [12]; -0.817 (inactive) in experiment [13]; -1.69 (inactive) in experiment [14]; -0.361 (inactive) in [15].

Regarding `O=C1C2C=CC(C(O)c3cccc(O)c3)N(Nc3ccccc3F)C2C(=O)N1c1ccccc1` (stereo not given), the composite z-score in experiment [1] is 0.933; in experiment [2], 0.137; in experiment [3] it was 0.158; in [4] it was 0.327; in experiment [5] it was 0.434; in experiment [6], -0.214. In addition, the composite z-score in experiment [8] was 0.474; in [9], 0.248; in experiment [11] it was -0.333; in experiment [16], -0.344; in experiment [17], -0.21; in [18], -0.701. The composite z-score in experiment [19] turned out to be 0.239; in [20], 0.0048. The z-score was -0.846 in experiment [7]; 0.883 (inactive) in [10]; -6.08 (inactive) in experiment [12]; -2.21 (inactive) in [13]; -0.471 (inactive) in [14]; -0.556 (inactive) in [15].

Turning to `COCCCNC(=O)[C@@H]1c2ccccc2C(=O)N(C2CCCCC2)[C@H]1c1ccc(CO)cc1`, the composite z-score in experiment [1] is 3.06; in [2], -0.668; in experiment [3] it was 0.183; in experiment [4], -0.927; in experiment [5], -0.388; in experiment [6], -0.658. In addition, the composite z-score is -1.19 in [8]; -0.365 in [9]; -0.384 in experiment [11]; -0.59 in experiment [16]; -0.0963 in experiment [17]; 0.691 in [18]. For the same compound, the composite z-score is -1.51 in experiment [19] and -0.759 in [20]. Also, the z-score in experiment [7] is 0.705; in [10] it was -0.0838 (inactive); in [12], -4.86 (inactive); in experiment [13], -0.303 (inactive); in experiment [14], -0.385 (inactive); in experiment [15] it was 0.656 (inactive).

On to `NCCCC[C@@H]1NC(=O)[C@H]2C[C@@H](C(=O)O)[C@@H](c3cccc(OCCO)c3)N2C1=O`, for which the composite z-score in [1] came out at 3; in experiment [2], 1.26; in [3], 0.188; in experiment [4], 0.577; in experiment [5], 1.41; in experiment [6], 1.69. For the same compound, the composite z-score in experiment [8] is 1.64; in experiment [9] it was 1.44; in [11] it was 0.424; in [16], 1.99; in [17] it was 0.15; in [18] it was 1.18. Moreover, the composite z-score came out at 1.7 in experiment [19] and 1.85 in [20]. Further, the z-score in experiment [7] is -1.44; in [10] it was -1.08 (inactive); in experiment [12] it was 0.0458 (inactive); in experiment [13], -0.0686 (inactive); in [14], -0.943 (inactive); in experiment [15], 0.963 (inactive).

As for `COc1cc(OC)c(C(O)C2C=CC3C(=O)N(c4ccccc4)C(=O)C3N2Nc2ccccc2F)cc1Br` (stereo not given), the composite z-score in [1] is 1.31; in [2] it was 1.25; in experiment [3], 0.823; in experiment [4], 1.01; in experiment [5] it was 1.34; in [6] it was 0.0348. The composite z-score in experiment [8] worked out at 0.666; in experiment [9] it was 0.898; in experiment [11] it was 0.193; in [16], 1.24; in experiment [17] it was 0.206; in experiment [18], 2.01. The composite z-score in experiment [19] is 0.879; in experiment [20], -0.2. The z-score was -0.78 in experiment [7]; -0.443 (inactive) in experiment [10]; -0.259 (inactive) in [12]; -1.14 (inactive) in experiment [13]; 0.636 (inactive) in experiment [14]; 0.758 (inactive) in experiment [15].
